Results from ChEMBL document CHEMBL1961873, “Compounds: GSK PKIS; Assays: Nanosyn kinase panel” (2012).

Columns and labels:
[1] = target: T1, Mitogen-activated protein kinase 12 (Homo sapiens) (UniProt P53778); settings: at 1 µM;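 further: values are averaged p38gamma kinase inhibition readings, compounds tested at 1 µM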
T1 sequence (whole entry): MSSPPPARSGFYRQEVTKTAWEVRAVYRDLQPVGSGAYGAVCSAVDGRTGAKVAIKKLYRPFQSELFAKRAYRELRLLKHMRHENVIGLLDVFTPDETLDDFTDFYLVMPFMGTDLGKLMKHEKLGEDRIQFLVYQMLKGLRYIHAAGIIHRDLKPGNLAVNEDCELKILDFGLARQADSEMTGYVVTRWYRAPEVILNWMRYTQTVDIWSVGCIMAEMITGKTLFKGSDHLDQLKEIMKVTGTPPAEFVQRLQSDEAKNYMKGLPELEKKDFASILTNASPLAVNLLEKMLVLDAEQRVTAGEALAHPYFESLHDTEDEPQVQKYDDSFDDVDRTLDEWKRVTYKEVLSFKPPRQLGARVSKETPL

[2] = target: SRSF protein kinase 1 (Homo sapiens) (UniProt Q96SB4); settings: at 0.1 µM
[3] = target: SRSF protein kinase 1 (Homo sapiens) (UniProt Q96SB4); settings: at 1 µM
[4] = target: Phosphatidylinositol 4,5-bisphosphate 3-kinase catalytic subunit alpha isoform (Homo sapiens) (UniProt P42336); settings: at 0.1 µM
[5] = target: Phosphatidylinositol 4,5-bisphosphate 3-kinase catalytic subunit alpha isoform (Homo sapiens) (UniProt P42336); settings: at 1 µM
[6] = target: T2, Phosphatidylinositol 4,5-bisphosphate 3-kinase catalytic subunit delta isoform (Homo sapiens) (UniProt O00329); settings: at 0.1 µM
T2 sequence (whole entry): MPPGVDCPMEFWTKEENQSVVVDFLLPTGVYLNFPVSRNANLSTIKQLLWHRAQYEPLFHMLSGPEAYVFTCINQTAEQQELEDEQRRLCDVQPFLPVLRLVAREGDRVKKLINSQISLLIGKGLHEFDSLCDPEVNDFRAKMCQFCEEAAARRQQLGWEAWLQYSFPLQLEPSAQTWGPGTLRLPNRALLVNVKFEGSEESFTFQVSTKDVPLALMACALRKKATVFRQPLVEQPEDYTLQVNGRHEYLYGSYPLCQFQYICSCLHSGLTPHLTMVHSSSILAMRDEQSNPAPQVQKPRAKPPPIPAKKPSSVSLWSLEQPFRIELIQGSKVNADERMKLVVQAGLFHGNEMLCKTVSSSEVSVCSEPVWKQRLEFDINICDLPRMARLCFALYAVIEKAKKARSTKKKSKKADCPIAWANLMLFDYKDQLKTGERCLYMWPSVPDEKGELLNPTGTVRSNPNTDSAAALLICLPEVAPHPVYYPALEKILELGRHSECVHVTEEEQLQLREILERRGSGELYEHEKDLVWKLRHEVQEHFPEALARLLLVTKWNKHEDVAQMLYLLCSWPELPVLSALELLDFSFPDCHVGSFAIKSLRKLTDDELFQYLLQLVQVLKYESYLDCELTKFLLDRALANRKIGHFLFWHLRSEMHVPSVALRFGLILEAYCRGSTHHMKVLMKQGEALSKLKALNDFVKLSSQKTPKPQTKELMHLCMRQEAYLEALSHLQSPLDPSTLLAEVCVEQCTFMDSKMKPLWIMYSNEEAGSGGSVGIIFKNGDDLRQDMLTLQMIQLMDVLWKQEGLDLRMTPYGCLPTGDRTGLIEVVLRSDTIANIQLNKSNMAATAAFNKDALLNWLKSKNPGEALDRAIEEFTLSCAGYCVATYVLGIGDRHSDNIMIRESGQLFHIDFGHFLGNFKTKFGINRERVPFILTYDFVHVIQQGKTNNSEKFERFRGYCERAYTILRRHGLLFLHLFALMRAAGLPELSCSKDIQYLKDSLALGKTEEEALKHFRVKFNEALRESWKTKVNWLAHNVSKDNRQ

[7] = target: T2, Phosphatidylinositol 4,5-bisphosphate 3-kinase catalytic subunit delta isoform (Homo sapiens); settings: at 1 µM
[8] = target: Phosphatidylinositol 4-kinase beta (Homo sapiens) (UniProt Q9UBF8); settings: at 0.1 µM
[9] = target: Phosphatidylinositol 4-kinase beta (Homo sapiens) (UniProt Q9UBF8); settings: at 1 µM
[10] = target: Sphingosine kinase 1 (Homo sapiens) (UniProt Q9NYA1); settings: at 0.1 µM
[11] = target: Sphingosine kinase 1 (Homo sapiens) (UniProt Q9NYA1); settings: at 1 µM
[12] = target: T3, Sphingosine kinase 2 (Homo sapiens) (UniProt Q9NRA0); settings: at 0.1 µM
T3 sequence (whole entry): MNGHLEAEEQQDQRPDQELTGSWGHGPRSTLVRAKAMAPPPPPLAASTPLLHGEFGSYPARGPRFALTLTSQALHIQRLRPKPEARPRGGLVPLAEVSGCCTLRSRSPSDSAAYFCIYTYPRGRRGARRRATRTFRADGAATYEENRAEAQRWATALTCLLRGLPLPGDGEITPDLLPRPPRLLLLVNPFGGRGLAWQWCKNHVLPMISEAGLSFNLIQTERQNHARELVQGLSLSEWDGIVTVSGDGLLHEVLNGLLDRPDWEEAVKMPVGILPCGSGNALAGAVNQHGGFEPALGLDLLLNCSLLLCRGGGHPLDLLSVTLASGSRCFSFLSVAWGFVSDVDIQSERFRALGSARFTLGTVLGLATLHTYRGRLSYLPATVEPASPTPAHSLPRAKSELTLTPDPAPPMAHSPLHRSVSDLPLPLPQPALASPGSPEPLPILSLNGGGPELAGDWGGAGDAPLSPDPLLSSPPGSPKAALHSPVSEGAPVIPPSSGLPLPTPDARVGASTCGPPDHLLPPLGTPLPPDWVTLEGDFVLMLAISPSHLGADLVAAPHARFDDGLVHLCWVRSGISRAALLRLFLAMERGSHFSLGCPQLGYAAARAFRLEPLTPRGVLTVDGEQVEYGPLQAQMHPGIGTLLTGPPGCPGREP

[13] = target: T3, Sphingosine kinase 2 (Homo sapiens); settings: at 1 µM
[14] = target: Casein kinase II subunit alpha (Homo sapiens) (UniProt P68400); settings: at 0.1 µM
[15] = target: Casein kinase II subunit alpha (Homo sapiens) (UniProt P68400); settings: at 1 µM
[16] = target: T4, Inhibitor of nuclear factor kappa-B kinase subunit alpha (Homo sapiens) (UniProt O15111); settings: at 0.1 µM
T4 sequence (whole entry): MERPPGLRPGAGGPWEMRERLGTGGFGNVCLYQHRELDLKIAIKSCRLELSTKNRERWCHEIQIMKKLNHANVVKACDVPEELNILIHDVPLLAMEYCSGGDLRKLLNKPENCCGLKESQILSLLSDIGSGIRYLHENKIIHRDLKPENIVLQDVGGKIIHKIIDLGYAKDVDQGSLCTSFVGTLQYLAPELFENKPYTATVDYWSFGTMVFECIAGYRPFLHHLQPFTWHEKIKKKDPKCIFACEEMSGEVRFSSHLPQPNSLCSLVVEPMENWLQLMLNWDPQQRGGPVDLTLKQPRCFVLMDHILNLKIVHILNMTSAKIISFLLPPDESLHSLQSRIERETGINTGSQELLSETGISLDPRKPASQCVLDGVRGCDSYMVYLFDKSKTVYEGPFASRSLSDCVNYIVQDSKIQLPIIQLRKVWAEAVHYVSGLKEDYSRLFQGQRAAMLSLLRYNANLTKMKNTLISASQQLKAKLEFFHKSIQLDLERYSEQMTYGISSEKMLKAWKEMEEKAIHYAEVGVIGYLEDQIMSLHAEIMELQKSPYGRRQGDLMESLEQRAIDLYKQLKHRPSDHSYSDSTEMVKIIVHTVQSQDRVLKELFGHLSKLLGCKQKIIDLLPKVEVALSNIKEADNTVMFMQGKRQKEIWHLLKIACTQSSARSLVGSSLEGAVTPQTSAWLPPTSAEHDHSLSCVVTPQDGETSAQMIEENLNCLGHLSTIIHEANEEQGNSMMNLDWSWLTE

[17] = target: T4, Inhibitor of nuclear factor kappa-B kinase subunit alpha (Homo sapiens); settings: at 1 µM
[18] = target: T5, Inhibitor of nuclear factor kappa-B kinase subunit beta (Homo sapiens) (UniProt O14920); settings: at 0.1 µM
T5 sequence (whole entry): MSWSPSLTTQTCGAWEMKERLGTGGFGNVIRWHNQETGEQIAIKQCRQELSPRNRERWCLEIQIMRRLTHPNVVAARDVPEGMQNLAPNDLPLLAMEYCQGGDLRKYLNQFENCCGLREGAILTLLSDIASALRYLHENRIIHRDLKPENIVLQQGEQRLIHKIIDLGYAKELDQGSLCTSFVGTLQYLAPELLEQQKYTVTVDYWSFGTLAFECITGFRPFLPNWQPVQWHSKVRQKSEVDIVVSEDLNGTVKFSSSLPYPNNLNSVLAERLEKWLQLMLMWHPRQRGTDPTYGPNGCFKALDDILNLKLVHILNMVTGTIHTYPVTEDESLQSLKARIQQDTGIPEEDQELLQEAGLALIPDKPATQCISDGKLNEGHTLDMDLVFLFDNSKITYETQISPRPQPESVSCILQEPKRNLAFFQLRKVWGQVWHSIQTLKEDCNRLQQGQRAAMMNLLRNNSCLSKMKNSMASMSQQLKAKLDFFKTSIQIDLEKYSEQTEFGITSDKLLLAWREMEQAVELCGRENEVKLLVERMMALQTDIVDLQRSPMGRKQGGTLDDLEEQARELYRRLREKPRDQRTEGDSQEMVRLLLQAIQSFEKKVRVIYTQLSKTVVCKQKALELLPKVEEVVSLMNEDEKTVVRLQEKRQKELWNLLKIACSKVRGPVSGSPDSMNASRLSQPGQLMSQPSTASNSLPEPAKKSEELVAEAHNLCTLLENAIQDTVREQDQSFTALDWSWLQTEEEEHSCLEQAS

[19] = target: T5, Inhibitor of nuclear factor kappa-B kinase subunit beta (Homo sapiens); settings: at 1 µM
[20] = target: T6, Inhibitor of nuclear factor kappa-B kinase subunit epsilon (Homo sapiens) (UniProt Q14164); settings: at 0.1 µM;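 further: mean inhibition of IKKε reported, from the GSK PKIS dataset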
T6 sequence (whole entry): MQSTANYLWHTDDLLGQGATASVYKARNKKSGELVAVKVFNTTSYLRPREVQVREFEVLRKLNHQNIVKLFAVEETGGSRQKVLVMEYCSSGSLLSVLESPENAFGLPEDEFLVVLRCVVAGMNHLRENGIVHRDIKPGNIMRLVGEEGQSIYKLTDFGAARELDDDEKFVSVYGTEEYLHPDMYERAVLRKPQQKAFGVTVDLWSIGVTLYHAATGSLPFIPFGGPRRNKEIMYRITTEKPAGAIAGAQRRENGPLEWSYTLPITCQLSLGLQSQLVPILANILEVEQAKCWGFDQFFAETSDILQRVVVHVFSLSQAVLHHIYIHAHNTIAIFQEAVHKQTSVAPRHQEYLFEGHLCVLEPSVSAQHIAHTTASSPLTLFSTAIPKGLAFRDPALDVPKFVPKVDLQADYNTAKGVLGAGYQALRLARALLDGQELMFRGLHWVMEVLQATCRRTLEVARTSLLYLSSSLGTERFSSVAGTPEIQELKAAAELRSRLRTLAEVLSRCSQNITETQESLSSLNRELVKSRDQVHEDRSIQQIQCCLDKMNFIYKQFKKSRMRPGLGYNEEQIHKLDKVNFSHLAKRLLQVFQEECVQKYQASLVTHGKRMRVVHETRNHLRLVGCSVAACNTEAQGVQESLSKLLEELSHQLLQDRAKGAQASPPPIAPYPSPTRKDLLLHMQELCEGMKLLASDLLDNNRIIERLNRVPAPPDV

Chain of SRSF protein kinase 1 (Homo sapiens) (Q96SB4 whole entry, canonical isoform): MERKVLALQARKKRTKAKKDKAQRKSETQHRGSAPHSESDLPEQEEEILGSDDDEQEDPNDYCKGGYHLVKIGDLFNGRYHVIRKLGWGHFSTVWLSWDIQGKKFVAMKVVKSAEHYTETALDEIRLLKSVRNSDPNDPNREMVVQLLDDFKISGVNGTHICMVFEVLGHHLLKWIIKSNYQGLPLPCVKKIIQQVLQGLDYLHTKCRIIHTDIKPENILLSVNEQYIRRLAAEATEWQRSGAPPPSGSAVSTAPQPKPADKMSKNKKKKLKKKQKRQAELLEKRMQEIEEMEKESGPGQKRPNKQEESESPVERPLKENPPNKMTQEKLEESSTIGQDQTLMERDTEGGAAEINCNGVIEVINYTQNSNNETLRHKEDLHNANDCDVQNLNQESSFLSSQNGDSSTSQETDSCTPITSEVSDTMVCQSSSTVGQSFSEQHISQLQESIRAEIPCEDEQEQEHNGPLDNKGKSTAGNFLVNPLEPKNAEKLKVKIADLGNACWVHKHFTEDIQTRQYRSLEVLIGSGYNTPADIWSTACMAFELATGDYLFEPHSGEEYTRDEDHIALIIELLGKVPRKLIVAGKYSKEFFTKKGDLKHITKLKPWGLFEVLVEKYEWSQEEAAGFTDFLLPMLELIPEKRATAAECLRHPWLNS
Chain of Phosphatidylinositol 4-kinase beta (Homo sapiens) (Q9UBF8 2-816 limits assumed): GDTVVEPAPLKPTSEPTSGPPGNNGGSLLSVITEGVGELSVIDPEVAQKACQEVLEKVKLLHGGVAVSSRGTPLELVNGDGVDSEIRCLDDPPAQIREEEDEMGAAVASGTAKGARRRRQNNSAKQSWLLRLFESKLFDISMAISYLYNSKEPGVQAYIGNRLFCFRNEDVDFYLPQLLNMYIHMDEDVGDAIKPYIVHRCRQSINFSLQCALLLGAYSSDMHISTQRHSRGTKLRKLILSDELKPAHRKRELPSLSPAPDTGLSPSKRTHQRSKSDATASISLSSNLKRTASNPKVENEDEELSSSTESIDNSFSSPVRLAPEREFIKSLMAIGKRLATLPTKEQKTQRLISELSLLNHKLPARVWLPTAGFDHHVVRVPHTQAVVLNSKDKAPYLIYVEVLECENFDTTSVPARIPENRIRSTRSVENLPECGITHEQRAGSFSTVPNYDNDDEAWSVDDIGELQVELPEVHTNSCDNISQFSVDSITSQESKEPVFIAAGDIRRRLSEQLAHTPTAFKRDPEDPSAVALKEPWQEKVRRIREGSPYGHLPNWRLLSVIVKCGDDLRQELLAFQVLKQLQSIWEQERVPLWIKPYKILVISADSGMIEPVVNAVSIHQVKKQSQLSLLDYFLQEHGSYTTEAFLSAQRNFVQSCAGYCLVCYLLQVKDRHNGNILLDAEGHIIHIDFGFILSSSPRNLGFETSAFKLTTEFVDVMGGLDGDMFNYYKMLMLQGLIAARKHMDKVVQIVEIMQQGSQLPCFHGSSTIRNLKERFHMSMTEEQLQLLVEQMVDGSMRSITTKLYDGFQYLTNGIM
Chain of Casein kinase II subunit alpha (Homo sapiens) (P68400 whole entry, looked up): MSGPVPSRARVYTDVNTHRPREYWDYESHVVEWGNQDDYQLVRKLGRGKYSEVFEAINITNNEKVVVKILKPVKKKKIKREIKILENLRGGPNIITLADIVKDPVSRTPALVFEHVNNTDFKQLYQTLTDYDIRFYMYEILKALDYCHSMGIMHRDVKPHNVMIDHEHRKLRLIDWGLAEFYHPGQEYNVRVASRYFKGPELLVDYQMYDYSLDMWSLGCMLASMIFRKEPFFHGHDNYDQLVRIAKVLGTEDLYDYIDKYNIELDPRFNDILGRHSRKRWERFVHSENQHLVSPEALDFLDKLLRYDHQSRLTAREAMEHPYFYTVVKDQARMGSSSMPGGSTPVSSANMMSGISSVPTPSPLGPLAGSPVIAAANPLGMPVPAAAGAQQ
Chain of Phosphatidylinositol 4,5-bisphosphate 3-kinase catalytic subunit alpha isoform (Homo sapiens) (P42336 whole entry, canonical isoform): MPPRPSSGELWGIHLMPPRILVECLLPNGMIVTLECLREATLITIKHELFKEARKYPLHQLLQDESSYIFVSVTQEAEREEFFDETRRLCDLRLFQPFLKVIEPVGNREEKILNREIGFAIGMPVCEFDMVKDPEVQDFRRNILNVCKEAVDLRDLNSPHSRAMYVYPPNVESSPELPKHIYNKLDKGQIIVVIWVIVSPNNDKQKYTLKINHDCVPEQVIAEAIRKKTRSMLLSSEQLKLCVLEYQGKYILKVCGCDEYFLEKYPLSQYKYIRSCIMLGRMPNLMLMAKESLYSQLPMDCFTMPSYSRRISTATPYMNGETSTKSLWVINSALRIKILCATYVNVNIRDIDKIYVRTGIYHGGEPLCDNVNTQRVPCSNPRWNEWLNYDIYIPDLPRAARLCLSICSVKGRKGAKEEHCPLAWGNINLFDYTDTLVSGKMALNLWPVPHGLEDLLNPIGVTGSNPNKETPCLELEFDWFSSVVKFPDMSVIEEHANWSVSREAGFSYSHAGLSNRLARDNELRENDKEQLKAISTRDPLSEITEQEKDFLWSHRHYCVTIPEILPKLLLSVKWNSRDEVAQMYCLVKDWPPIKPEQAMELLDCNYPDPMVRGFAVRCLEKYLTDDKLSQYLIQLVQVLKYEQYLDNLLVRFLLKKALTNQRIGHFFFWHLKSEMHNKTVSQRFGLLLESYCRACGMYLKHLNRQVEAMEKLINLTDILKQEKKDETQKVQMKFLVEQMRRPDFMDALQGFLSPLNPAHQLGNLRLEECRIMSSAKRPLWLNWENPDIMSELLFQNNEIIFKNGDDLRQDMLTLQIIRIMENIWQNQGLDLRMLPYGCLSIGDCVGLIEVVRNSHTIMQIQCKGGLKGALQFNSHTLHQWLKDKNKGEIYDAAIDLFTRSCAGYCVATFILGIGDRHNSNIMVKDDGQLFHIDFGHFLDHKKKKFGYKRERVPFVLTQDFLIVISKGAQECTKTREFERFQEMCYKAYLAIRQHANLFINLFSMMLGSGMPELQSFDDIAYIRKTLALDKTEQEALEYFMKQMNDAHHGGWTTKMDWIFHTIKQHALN
Chain of Sphingosine kinase 1 (Homo sapiens) (Q9NYA1 whole entry): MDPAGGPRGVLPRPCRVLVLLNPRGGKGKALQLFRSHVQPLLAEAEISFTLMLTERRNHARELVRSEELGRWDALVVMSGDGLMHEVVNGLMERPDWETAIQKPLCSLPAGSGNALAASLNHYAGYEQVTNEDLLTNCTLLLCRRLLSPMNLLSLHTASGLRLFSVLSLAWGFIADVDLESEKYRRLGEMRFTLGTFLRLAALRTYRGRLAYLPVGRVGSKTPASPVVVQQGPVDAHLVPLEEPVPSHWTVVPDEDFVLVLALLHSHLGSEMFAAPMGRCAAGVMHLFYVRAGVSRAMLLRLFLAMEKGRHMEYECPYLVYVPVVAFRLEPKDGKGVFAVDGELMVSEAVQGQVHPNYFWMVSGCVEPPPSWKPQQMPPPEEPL

SMILES	inhibition [1] [%]	inhibition [2] [%]	inhibition [3] [%]	inhibition [4] [%]	inhibition [5] [%]	inhibition [6] [%]	inhibition [7] [%]	inhibition [8] [%]	inhibition [9] [%]	inhibition [10] [%]	inhibition [11] [%]	inhibition [12] [%]	inhibition [13] [%]	inhibition [14] [%]	inhibition [15] [%]	inhibition [16] [%]	inhibition [17] [%]	inhibition [18] [%]	inhibition [19] [%]	inhibition [20] [%]
Clc1ccc(-c2nn3ncccc3c2-c2ccnc(Nc3ccccc3)n2)cc1	1.71	-1.15	-1.1	2.48	5.33	4.92	7.17	-0.39	0.11	0.81	-1.12	-0.19	0.98	1.72	1.08	-0.83	0.14	-3.05	-3.62	1.23
c1ccc(COc2ccc(Nc3ncnc4ccc(-c5ccco5)cc34)cc2)cc1	0.69	-1.86	-1.65	0.06	2.59	3.33	4.52	-1.76	-1.04	1.84	0.95	-2.53	1.35	1.23	4.42	-5.49	0.49	1.07	0.01	4.51
CCCN(CCS(C)(=O)=O)Cc1ccc(-c2ccc3ncnc(Nc4ccc(OCc5cccc(F)c5)c(Cl)c4)c3c2)o1	1.28	-1.14	-0.67	0.82	4.19	0.06	6.07	1.73	0.08	7	0.07	0.75	0.76	4.77	9.35	3.79	2.86	0.53	0.26	2.17
COc1ccc2c(-c3ccnc(Nc4cccc(OC(F)(F)F)c4)n3)cnn2n1	2.47	-0.39	3.84	2.57	6.99	0.71	5.67	0.16	2.84	0	-1.74	1.81	-2.35	4	20	4.59	7.22	3.15	6.88	9.38
COc1cc(/C=N/Nc2ncnc3[nH]ncc23)ccc1O	2.2	-1.89	2.08	10.2	44.2	3.6	20.3	6.86	30.9	-1.46	-2.47	0.06	0.42	8.38	34.8	14.9	62	5.05	13.6	0.87
COc1cc2ncn(-c3cc(OCc4ccccc4C(F)(F)F)c(C(=O)N(C)C)s3)c2cc1OC	0.94	-1.25	-2.46	0.78	1.16	0.51	2.3	2.07	0.96	2.3	-3.72	0.13	-2.18	-0.24	2.74	5.36	2.95	-0.51	0.42	0.86
COc1ccc(-c2oc3ncnc(N)c3c2-c2ccc(NC(=O)Nc3cc(C(F)(F)F)ccc3F)cc2)cc1	17.6	1.18	34.5	2.34	20.6	2.28	22.4	6.88	5.84	0.16	-0.9	0.08	0.05	6.63	16.7	1.18	2.5	7.03	5.27	8.13
